aSyn 5UTR act – Activators via SNCA 5'UTR binding, MLPCN; alpha-synuclein 5'UTR reporter, activators screen; activity score, % (tested at 7.5 µM), hits read low; hit rate 7.1% among 300,000; AID 1814, 2009; in the data active means activity score below about -60%
Active calls of the source: *. Only a sample is shown.

SMILES	aSyn 5UTR act
COc1ccc(NC(=O)c2cc3cccc(OC)c3oc2=Nc2ccc(C(=O)O)cc2)cc1OC	-116.3*
Cc1nn(Cc2ccc(Cl)c(Cl)c2)c(C)c1NC(=O)c1cc(-c2ccc3c(c2)OCO3)on1	66.3
c1ccc(C2Nc3ccccc3-c3nc4ccccc4n32)nc1 (stereo unspecified)	-74.0*
COc1ccc(/C=C2\N=C(c3ccccc3Cl)NC2=O)cc1	-123.8*
Cn1nnnc1SCC(=O)Nc1ccc2c(c1)OCO2	-98.8*
O=C(CCCc1ccccc1)NC12CC3CC(CC(C3)C1)C2	-151.0*
Cc1csc(NC(=O)CCCc2cccs2)n1	-77.1*
c1ccc(CNc2c3ccccc3nc3ccccc23)cc1	-332.2*
c1ccc(CCn2nnc3ccccc32)cc1	-137.9*
CC(=O)Nc1ccc(NC2=C/C(=N/S(=O)(=O)c3cccs3)c3ccccc3C2=O)cc1	82.6
COc1ccc([N+](=O)[O-])cc1Nc1c2ccccc2nc2ccccc12	76.5
COc1ccc2[nH]c(-c3ccccc3)cc2c1	-139.2*
Cc1cc(NC(=O)c2cc(-c3ccc(O)cc3)on2)no1	-62.0*
O=C(Oc1c(CN2CCOCC2)cc(Cl)c2cccnc12)c1ccccc1Cl	105.2
CC(C)C(C(=O)Nc1nccs1)c1ccc(Cl)cc1 (stereo unspecified)	58.4
O=C(Nc1nc(-c2cc3ccccc3o2)cs1)c1ccc(S(=O)(=O)N2CCCC2)cc1	-67.6*
COC(=O)Cc1ccc2sc(-c3ccccc3)nc2c1	-207.6*
COCCNC(=S)N1CCC(C(=O)c2ccc3c(c2)OCCO3)CC1	-74.7*
CCOC(=O)C1CCN(C(=O)CNC(=O)c2nn(-c3ccc(OC)c(Cl)c3)c(=O)c3ccccc23)CC1	-70.1*
CN(CC(=O)Nc1ccccc1Br)C(=O)c1cc2c(s1)CCCCC2	-120.7*
O=C(c1cccs1)N1CCN(c2ncc(C(F)(F)F)cc2Cl)CC1	-70.8*
CN(CCc1ccccn1)C(=O)CCc1nnc(CCCc2ccccc2)o1	-91.3*
Cc1ccsc1CN(C)C(=O)CCc1nnc(COc2ccccc2)o1	-62.3*
Fc1cnc(N2CCc3ccccc32)nc1N1CCc2ccccc21	-81.9*
O=C(N/N=C/c1ccc2c(c1)OCO2)c1ccc(Br)o1	-250.0*
SMILES	aSyn 5UTR act
COc1ccc(-c2cc(C(=O)NC3CCCC3)no2)cc1	-120.5*
Cc1ccc(C(=O)NC(=S)Nc2ccc(-c3cc4ccccc4oc3=O)cc2)c(C)c1	88.3
C/C(=N\n1nnnc1Nc1ccccc1)c1ccc(N)cc1	-124.1*
COc1ccc(/C=C/C(=O)c2cc(F)ccc2OC(=O)c2ccccc2C)cc1OC	82.1
CCOc1ccc(C(=O)Nc2ccccc2C(=O)O)cc1	-89.5*
NC(=S)N=Nc1ccc(NN=C(N)N)cc1	68.4
O=C(Nc1ccc2c(c1)OCO2)c1cncc(Br)c1	-191.5*
COc1ccc(C)cc1NS(=O)(=O)c1ccc(-c2cnc(C3CC3)o2)cc1	102.2
CC(C)NC(=O)CSc1nc(-c2ccccc2)cs1	-159.6*
O=C(COc1ccc(Br)cc1Br)NC(=O)NC1CCCC1	-236.9*
CCOC(=O)c1c(C)[nH]c(C(=O)CN2C(=O)NC3(CCCC3)C2=O)c1C	-67.4*
Oc1ccc(/C=N\Nc2nncc(-c3ccccc3)n2)cc1	-174.0*
Cc1ccc(NC(=O)CCc2c(C)nn(-c3ccc(N4CCOCC4)nn3)c2C)cc1F	-85.7*
CN(C)c1ccc(/C=N/NC(=O)c2cc(-c3ccc4c(c3)OCO4)n[nH]2)cc1	-137.0*
CN(C)S(=O)(=O)c1cccc(C(=O)Nc2cc(Cl)ccc2O)c1	-86.6*
Cc1ccc2nc(NC(=O)C3CCN(S(=O)(=O)c4cnc[nH]4)CC3)sc2c1	-78.0*
Cc1cc(N/N=C/c2ccccc2O)c2ccccc2n1	-113.5*
Cc1ccc2nc(-c3ccc(SCC(=O)Nc4nc(C)cs4)nc3)[nH]c2c1	-246.5*
Cc1ccc(OCc2ccc(Br)cc2)c([N+](=O)[O-])n1	-141.1*
COc1ccc(C(=O)Cc2ccc(F)cc2)c(OC)c1	-117.2*
O=C(Nc1cccc(C(=O)O)c1)/C(=C\c1ccc2c(c1)OCO2)NC(=O)c1ccc(Br)o1	-67.9*
COc1ccc(NC(=S)NC(=O)/C=C/c2ccco2)cc1	-91.2*
Cc1oc(-c2ccccc2)nc1C(=O)Nc1nccs1	-116.8*
Nc1ccc2nc(-c3cc(Cl)c(N)c(Cl)c3)[nH]c2c1	-279.5*
c1ccc(-c2nc3c(ccc4ccccc43)[nH]2)nc1	-157.0*
SMILES	aSyn 5UTR act
CCC(C)(C)C1CCC(=NNC(=S)Nc2ccccc2)CC1 (stereo unspecified)	-124.3*
N#C/C(=C/Nc1ccccc1)c1ccsc1	-78.7*
CC(=O)Nc1sc(N/N=C\c2ccc(O)cc2)nc1-c1cccs1	-100.0*
CCC(C)(C)C1CCc2[nH]nc(C(=O)N/N=C(\C)c3ccco3)c2C1 (stereo unspecified)	-135.9*
Cc1cccc(NC(=O)c2ccc3ccccc3n2)c1C	-67.5*
Cc1ccc2nc(-c3ccc(NC(=O)CN4C(=O)NC(C)(c5ccc(OC(F)F)cc5)C4=O)cc3)sc2c1 (stereo unspecified)	-136.3*
CCOC(=O)c1c(C)[nH]c(C(=O)CSc2nccc(C)n2)c1C	-128.7*
COc1ccc(Nc2ncnc3sc(C)cc23)c(OC)c1	-82.1*
O=C(Cc1ccc(O)cc1)NC1CCCCCC1	-119.1*
CCc1c(C)[nH]c(C(=O)OCc2ccccc2)c1C	-74.7*
O=C(Nc1cc2c(cc1Br)OCCO2)c1cccs1	-141.9*
CC1Cc2nc(SCC(=O)Nc3ccc4c(c3)OCO4)n(Cc3ccccc3)c(=O)c2S1 (stereo unspecified)	-94.5*
Cc1cccc(OCc2nc3ccccc3n2C)c1	-140.3*
C/C(=N\NC(=O)c1ccccc1Cl)c1ccccn1	81.9
C/C(CC1CC(COCC(C)C)OC1=O)=N\Nc1nc(-c2ccccc2)cs1 (stereo unspecified)	-82.2*
CC(C)CNC(=O)C1CCN(Cc2ccc(OCc3ccccc3)cc2)CC1	-95.0*
CCCCCCCC(=O)Nc1ccc(C(=O)N/N=C/c2cccc([N+](=O)[O-])c2)cc1	76.2
COC(=O)N1CCc2c(sc(NC(=O)C3=COCCO3)c2C#N)C1	-125.6*
Cc1ccc(-c2nc3sc4c(c3c(=O)n2N)CCCC4)cc1	-107.2*
Cc1cccnc1NC(=S)NC(=O)/C=C/c1ccco1	-88.7*
Cc1nn(-c2ccccc2)c(C)c1/C=N/NC(=O)c1cccs1	-67.7*
O=C1C(Nc2ccc(O)cc2)=C/C(=N/S(=O)(=O)c2cccs2)c2ccccc21	113.8
CCc1nnc(NC(=O)c2sc3nc4c(cc3c2N)CCCCCC4)s1	-75.4*
Fc1ccc(/C=N/NC(=S)Nc2ccc(Cl)cc2)cc1F	-131.6*
COc1cccc2c1C(=O)c1c(O)c3c(c(O)c1C2=O)C[C@@](O)(C(=O)CO)C[C@@H]3O[C@H]1C[C@H](N)[C@@H](O)[C@H](C)O1	109.3
SMILES	aSyn 5UTR act
CS(=O)(=O)Nc1ccc(C(=O)Nc2ccc3ccccc3c2)cc1	-213.6*
COc1ccc(-c2csc(N3CCSCC3)n2)cc1	-224.7*
CN1CCC(=O)N([C@H](CSc2ccc(Br)cc2)c2ccccc2)CC1	-103.6*
O=C(CSCC(=O)Nc1nc(-c2ccc3c(c2)OCO3)cs1)Nc1nccs1	-110.7*
Cc1ccccc1C(=O)/C(C#N)=N/Nc1c(C)n(C)n(-c2ccccc2)c1=O	78.7
COc1ccc(OC)c(NC(=O)NC2(C(F)(F)F)Oc3ccccc3O2)c1	-72.7*
C/C(N)=C(/C#N)C(=O)COC(=O)c1cc2c(s1)CCC(C)C2 (stereo unspecified)	-73.2*
O=C(N/N=C/c1ccc(Br)o1)c1ccc2c(c1)OCCO2	-122.8*

Source: PubChem BioAssay
